{"source": "the supplement of paper PMC10670038", "note": "Structures can show the parent of a compound that is named as a salt. ± gives the standard deviation of the averaged measurements. Whole data set: some 2,000 compounds, median “relative cell viability vs DMSO, compound + 0.2 uM CuET” near 1, cut for the lowest 2% near 0.25. This is one part of a sample in which the lowest values are shown more often than they occur.", "data": [{"test_system": "TE10", "assay": "relative cell viability vs DMSO, compound + 0.2 uM CuET (fraction); TE10 is an esophageal squamous carcinoma line; higher = less cytotoxic", "conditions": "2 µM; co-treatment: CuET (bis(diethyldithiocarbamate)copper) 0.2 uM; 48 h", "experimental": "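TE10 ESCC cells (1,000/well, 384-well plates) were treated with Selleck bioactive library compounds at 2 uM combined with 0.2 uM CuET (copper diethyldithiocarbamate) for 48 h. Viability was read by CellTiter-Glo and expressed relative to DMSO wells. Two technical replicates (A, B).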", "values": [{"smiles": "CCN1CCN(C(=O)Cc2ccc(Nc3ncc(F)c(Nc4ccc(C(=O)Nc5ccccc5Cl)cc4)n3)cc2)CC1", "note": "[Aurora A Inhibitor I]", "relative cell viability": "0.182 ± 0.01"}, {"smiles": "Cc1cc(C(=O)CN2CCCC2)c(C)n1-c1ccc(F)cc1", "relative cell viability": "0.959 ± 0.085"}, {"smiles": "NCC(O)c1ccc(O)cc1", "note": "(racemic) [(+,-)-Octopamine HCl]", "relative cell viability": "0.697 ± 0.56"}, {"smiles": "C=C[C@H]1CN2CC[C@H]1C[C@H]2[C@H](O)c1ccnc2ccccc12", "note": "[Cinchonidine]", "relative cell viability": "1.03 ± 0.057"}, {"smiles": "CC(=O)OC12COC1CC(O)C1(C)C(=O)C(O)C3=C(C)C(O)CC(O)(C(OC(=O)c4ccccc4)C21)C3(C)C", "note": "(stereo not given) [10-Deacetylbaccatin-III]", "relative cell viability": "0.849 ± 0.011"}, {"smiles": "CC(C)=CCC[C@]1(C)C=Cc2c(O)c3c(c(CC=C(C)C)c2O1)O[C@]12C(=C[C@@H]4C[C@H]1C(C)(C)O[C@@]2(C/C=C(/C)C(=O)O)C4=O)C3=O", "note": "[Gambogic Acid]", "relative cell viability": "0.2853 ± 0.00092"}, {"smiles": "CC1=C(O)C(=O)C=C2C1=CC=C1[C@@]2(C)CC[C@@]2(C)[C@@H]3C[C@](C)(C(=O)O)CC[C@]3(C)CC[C@]12C", "note": "[Celastrol]", "relative cell viability": "0.154 ± 0.0064"}, {"smiles": "O=c1cccc2n1C[C@@H]1CNC[C@H]2C1", "note": "[Cytisine]", "relative cell viability": "1.07 ± 0.033"}, {"smiles": "C[C@@H]1CC[C@H]2[C@@H](C)C(=O)O[C@@H]3O[C@@]4(C)CC[C@@H]1[C@]32OO4", "note": "[Artemisinin]", "relative cell viability": "1.08 ± 0.11"}, {"smiles": "N#CC(C#N)=Cc1ccc(O)c(O)c1", "relative cell viability": "0.937 ± 0.14"}]}]}
